The source of these data is the supplement of paper PMC12067093, “Discovery and optimisation of a covalent ligand for TRIM25 and its application to targeted protein ubiquitination” (Chemical Science, 2025).

About 21,000 targets were measured; listed, in parts, are those with the largest changes and a random draw of the rest.

Compound in the experiment: Cc1cc(ccc1-c1ccccc1)C(=O)N1CCCN(CC1)C(=O)CCl [compound 10]
Kind of experiment: probe-labelled cysteine peptide fold change vs DMSO (competition) (log2 fold change); higher = less target engagement (more negative = stronger competition). The conditions noted are these: THP-1, incubation time: 4 h.
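Also: competitive profiling in live THP-1 cells: cysteine peptides tagged with an iodoacetamide desthiobiotin (IA-DTB) probe, intensity after compound treatment relative to DMSO-treated cells.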

Sequence of UniProt Q15052 (Q15052 whole entry, looked up): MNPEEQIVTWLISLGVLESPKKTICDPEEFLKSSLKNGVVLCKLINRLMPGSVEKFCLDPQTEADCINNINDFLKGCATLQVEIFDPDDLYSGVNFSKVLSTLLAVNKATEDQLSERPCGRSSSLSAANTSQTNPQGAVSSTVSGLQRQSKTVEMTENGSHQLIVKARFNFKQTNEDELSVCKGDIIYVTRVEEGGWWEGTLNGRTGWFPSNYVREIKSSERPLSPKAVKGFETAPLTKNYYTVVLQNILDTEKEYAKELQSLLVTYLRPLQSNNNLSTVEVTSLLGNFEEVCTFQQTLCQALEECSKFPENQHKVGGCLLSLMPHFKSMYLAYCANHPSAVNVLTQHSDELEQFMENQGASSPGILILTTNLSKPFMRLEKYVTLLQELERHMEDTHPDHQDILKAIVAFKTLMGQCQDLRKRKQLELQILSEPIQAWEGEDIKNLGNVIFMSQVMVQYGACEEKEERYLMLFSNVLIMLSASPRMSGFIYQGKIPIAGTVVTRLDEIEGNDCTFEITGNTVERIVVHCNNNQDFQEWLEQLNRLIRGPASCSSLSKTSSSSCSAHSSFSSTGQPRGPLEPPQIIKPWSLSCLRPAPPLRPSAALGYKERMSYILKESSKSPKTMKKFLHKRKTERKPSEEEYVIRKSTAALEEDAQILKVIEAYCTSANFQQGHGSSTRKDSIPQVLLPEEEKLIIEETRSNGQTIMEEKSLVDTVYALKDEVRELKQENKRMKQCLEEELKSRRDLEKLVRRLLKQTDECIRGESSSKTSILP
Sequence of UniProt Q66PJ3 (Q66PJ3 whole entry, looked up): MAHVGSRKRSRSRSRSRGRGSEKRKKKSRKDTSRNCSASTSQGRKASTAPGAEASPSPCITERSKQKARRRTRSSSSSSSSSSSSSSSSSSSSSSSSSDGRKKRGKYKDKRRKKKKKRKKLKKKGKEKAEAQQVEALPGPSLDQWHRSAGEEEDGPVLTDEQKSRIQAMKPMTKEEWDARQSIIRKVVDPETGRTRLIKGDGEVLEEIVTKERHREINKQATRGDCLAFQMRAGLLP
Sequence of UniProt Q17R89 (Q17R89 whole entry): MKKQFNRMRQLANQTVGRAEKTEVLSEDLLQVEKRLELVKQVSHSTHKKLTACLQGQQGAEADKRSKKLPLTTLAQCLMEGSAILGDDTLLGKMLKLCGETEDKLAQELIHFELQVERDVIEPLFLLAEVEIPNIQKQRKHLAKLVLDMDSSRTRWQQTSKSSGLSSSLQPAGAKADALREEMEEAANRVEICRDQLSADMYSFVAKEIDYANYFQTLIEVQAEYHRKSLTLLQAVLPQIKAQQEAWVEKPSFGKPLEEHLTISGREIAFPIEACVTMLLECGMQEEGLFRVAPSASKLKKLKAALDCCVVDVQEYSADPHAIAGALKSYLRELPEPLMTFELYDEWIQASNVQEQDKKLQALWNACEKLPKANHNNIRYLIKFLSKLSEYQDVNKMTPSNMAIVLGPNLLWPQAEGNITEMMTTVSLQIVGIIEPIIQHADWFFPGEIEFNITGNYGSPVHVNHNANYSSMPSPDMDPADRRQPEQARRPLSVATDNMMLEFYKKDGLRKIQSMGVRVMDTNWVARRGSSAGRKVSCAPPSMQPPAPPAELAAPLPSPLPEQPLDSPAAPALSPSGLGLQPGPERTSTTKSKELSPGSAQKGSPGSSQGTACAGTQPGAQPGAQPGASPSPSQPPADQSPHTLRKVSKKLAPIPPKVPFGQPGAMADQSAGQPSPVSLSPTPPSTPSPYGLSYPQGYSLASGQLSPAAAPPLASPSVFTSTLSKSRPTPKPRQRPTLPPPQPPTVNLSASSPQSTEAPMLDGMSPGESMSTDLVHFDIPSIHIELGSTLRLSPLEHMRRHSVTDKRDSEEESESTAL
Sequence of UniProt Q8IV38 (Q8IV38 whole entry, looked up): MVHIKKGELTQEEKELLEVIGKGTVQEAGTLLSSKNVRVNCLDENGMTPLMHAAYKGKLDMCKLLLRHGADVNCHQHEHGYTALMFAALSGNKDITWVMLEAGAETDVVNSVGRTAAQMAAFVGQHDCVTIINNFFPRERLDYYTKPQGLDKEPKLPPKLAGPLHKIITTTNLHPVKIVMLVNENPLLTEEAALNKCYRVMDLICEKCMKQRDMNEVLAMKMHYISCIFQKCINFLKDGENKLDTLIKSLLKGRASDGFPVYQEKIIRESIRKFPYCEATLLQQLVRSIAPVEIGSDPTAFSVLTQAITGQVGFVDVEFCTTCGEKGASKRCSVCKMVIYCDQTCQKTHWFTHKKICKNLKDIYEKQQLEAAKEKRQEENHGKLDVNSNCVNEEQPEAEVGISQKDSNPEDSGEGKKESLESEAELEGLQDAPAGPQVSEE
Sequence of UniProt P14550 (P14550 whole entry, looked up): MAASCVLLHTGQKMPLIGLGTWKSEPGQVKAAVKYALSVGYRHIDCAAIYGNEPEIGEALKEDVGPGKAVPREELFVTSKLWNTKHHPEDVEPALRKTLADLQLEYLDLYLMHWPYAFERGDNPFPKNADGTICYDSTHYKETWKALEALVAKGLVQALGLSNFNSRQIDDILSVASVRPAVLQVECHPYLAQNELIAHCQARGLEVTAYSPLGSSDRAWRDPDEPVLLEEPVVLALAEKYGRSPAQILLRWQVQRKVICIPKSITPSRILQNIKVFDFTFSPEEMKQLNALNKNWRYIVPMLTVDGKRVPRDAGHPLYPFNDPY
Sequence of UniProt Q9ULJ7 (Q9ULJ7 whole entry, looked up): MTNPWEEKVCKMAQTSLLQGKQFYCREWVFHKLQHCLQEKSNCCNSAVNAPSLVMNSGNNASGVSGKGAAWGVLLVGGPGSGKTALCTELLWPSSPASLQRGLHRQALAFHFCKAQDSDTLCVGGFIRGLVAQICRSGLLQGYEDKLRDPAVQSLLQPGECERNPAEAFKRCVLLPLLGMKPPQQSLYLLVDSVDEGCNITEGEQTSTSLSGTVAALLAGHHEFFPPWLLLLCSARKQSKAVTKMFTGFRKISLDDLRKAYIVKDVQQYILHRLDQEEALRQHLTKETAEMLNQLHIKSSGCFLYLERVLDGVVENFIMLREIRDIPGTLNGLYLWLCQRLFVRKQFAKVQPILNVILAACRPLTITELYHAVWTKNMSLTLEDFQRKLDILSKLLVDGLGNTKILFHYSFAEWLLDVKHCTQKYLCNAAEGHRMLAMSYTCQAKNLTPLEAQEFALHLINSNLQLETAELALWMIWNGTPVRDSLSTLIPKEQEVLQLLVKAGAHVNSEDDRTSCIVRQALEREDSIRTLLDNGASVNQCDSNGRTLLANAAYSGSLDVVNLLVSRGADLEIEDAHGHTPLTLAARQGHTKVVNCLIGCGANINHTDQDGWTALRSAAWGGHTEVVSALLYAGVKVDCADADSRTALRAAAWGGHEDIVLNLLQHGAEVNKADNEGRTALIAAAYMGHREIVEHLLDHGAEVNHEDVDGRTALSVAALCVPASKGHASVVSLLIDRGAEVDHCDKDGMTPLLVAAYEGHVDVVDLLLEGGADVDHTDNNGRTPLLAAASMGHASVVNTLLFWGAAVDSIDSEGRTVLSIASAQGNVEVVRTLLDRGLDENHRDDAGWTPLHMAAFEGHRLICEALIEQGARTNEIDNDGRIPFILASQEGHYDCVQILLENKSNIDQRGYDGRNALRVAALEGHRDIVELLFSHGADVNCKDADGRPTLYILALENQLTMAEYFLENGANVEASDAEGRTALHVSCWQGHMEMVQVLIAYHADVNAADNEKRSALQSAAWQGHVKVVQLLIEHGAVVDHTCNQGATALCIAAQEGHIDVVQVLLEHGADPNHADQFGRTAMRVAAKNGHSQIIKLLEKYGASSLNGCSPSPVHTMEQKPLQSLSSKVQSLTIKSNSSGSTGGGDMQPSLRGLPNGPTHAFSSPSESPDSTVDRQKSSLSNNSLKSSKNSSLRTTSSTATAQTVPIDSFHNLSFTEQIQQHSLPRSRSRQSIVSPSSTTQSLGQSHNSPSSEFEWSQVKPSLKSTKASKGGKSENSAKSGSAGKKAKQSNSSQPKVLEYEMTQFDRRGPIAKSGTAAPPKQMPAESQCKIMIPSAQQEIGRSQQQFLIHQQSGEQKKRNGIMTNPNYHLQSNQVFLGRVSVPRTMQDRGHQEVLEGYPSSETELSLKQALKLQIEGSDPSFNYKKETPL
Sequence of UniProt Q15067 (Q15067 whole entry, looked up): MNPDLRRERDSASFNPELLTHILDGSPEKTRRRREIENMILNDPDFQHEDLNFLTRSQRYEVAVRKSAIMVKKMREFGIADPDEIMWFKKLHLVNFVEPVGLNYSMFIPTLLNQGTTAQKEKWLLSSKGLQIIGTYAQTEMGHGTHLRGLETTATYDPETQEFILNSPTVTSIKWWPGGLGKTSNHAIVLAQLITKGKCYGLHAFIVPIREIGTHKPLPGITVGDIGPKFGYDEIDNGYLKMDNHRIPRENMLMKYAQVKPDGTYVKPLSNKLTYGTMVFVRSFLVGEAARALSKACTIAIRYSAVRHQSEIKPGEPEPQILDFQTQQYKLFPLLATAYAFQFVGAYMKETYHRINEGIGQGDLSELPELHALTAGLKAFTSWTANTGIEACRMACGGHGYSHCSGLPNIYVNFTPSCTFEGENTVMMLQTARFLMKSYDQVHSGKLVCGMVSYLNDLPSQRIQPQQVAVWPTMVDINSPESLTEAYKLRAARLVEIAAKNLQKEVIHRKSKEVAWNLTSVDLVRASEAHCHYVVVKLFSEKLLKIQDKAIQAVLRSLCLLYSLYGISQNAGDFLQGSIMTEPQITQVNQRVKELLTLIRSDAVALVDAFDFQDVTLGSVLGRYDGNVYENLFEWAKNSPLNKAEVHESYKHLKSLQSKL
Sequence of UniProt Q9NVV5 (Q9NVV5 whole entry): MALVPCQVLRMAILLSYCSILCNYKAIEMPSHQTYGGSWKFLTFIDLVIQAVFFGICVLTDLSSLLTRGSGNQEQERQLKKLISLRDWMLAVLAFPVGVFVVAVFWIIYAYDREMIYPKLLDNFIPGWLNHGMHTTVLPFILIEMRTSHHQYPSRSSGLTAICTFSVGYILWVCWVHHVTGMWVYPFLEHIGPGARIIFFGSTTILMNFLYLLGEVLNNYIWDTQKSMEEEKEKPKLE

“ARHGAP44_Q17R89_193_ADALREEMEEAANRVEICR (UniProt Q17R89)”: the “probe-labelled cysteine peptide fold change” value is -0.0472 (10 µM) and -0.212 (50 µM).
For the target “ARHGEF6_Q15052_319_VGGCLLSLMPHFK (UniProt Q15052)”, the “probe-labelled cysteine peptide fold change” value by setting is: (10 µM) -0.297; (50 µM) -0.105.
“ARL6IP4_Q66PJ3-3_220_NCSASTSQER (UniProt Q66PJ3)”: the “probe-labelled cysteine peptide fold change” value is -0.274 (10 µM) and -0.819 (50 µM).
In the same order, the values of “ARPC1B_O15143_227_VAWVSHDSTVCLADADKK (UniProt O15143)” are 0.103 and -0.0807.
“ATL2_Q8NHH9_293_HIHNCFSNLGCFLLPHPGLK (UniProt Q8NHH9)”: the “probe-labelled cysteine peptide fold change” value reads like this: (10 µM) -0.0463; (50 µM) -0.137.
As to “ACOX1_Q15067_392_AFTSWTANTGIEACR (UniProt Q15067)”, the “probe-labelled cysteine peptide fold change” value is, setting by setting: (10 µM) 0.0592; (50 µM) 0.0993.
For “AKR1A1_P14550_46_HIDCAAIYGNEPEIGEALKEDVGPGK (UniProt P14550)”, the “probe-labelled cysteine peptide fold change” value by setting is: (10 µM) -0.393; (50 µM) -1.14.
In the same order, the values of “ANKMY2_Q8IV38_390_LDVNSNCVNEEQPEAEVGISQK (UniProt Q8IV38)” are -0.281 and -0.0242.
“ATRX_P46100_1242_IKPVTENLVLSSHTGFCQSSGDEALSK (UniProt P46100)”: the “probe-labelled cysteine peptide fold change” value was -0.15 (10 µM) and -0.661 (50 µM).
Turning to “ADAM10_O14672_222_NTCQLYIQTDHLFFK (UniProt O14672)”, the “probe-labelled cysteine peptide fold change” value runs as follows: (10 µM) 0.033; (50 µM) 0.208.
In the same order, the values of “ANKRD50_Q9ULJ7_113_QALAFHFCK (UniProt Q9ULJ7)” are 1.31 and 1.7.
Turning to “AIG1_Q9NVV5_6_MALVPCQVLR (UniProt Q9NVV5)”, the “probe-labelled cysteine peptide fold change” value (10 µM) is -0.836 and the “probe-labelled cysteine peptide fold change” value (50 µM) was -1.35.
“ADAM10_O14672_530_DDSDCAR (UniProt O14672)”: the “probe-labelled cysteine peptide fold change” value (10 µM) came to 0.552 and the “probe-labelled cysteine peptide fold change” value (50 µM) amounted to 1.2.
Turning to “ARFGEF1_Q9Y6D6_1729_QETSSLACGLR (UniProt Q9Y6D6)”, the “probe-labelled cysteine peptide fold change” value (10 µM) was -0.151 and the “probe-labelled cysteine peptide fold change” value (50 µM) was found to be 0.114.
